# Assay outcomes from PubChem BioAssay.
# SMN2 splice enh: enhancers of SMN2 splice variant expression; HEK293 SMN2-luciferase splicing reporter, luminescence, 30-36 h; Potency, µM (highest dose often 46.1 µM), inactives show at the highest dose activity change, positive = activation, most hits filed as activators; 210,000 tested, 2.8% active; AID 1458; note: % of control where 0% means no effect; nearly all actives have a fitted effect of over 55% in size
#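 HEK293 cells carry an SMN2 […]–luciferase reporter in which exon 7 inclusion puts luciferase in frame. Cells were plated 10-12 h before compound addition, then incubated 30-36 h at 37C. ONE-Glo luminescence was read; sodium butyrate at 4.5 mM final served as control.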
# FLuc counter: firefly luciferase modulation, counter-screen for miR-21 project | purified FLuc, Km substrates, luminescence inhibition | 360,000 tested, 6.9% active | P08659 | AID 588342 | Potency, µM (doses to about 57.5 µM), for the others: at the highest dose activity change, negative = inhibition, hits mostly inhibitors;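 note: plate controls were vehicle for no effect and reference inhibitor for full effect; nearly all actives have a fitted effect of over 55% in size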
# Target sequence (P08659 whole entry, looked up): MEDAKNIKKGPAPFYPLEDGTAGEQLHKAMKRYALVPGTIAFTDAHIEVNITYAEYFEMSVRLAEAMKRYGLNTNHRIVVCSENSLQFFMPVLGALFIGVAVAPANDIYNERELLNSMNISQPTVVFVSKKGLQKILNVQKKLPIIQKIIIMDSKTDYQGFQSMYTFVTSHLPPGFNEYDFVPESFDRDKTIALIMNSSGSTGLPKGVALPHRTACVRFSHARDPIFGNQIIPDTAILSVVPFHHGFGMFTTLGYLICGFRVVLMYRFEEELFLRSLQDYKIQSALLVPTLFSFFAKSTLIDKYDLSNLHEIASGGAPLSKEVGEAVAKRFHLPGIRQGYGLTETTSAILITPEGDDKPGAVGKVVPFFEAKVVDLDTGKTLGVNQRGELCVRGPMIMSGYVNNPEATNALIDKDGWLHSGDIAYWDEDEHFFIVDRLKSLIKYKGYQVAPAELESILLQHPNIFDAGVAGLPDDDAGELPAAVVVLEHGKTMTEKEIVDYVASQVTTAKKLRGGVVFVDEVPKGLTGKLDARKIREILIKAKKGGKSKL
#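 Purified P. pyralis luciferase, 10 nM final, with Km-level 10 uM D-luciferin and 10 uM ATP in 50 mM Tris acetate pH 7.5, 10 mM Mg acetate, 0.01% Tween-20, 0.05% BSA; 6-point qHTS titration about 60 µM downward; luminescence read.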
# ELG1 genotox: induces genotoxicity in HEK293T cells with luciferase-tagged ELG1; AID 504466; HEK293T ELG1-luciferase reporter, luminescence, 16 h; 330,000 tested, 1.3% active; Potency, µM (top dose mostly 46 µM), for the others: top-dose activity change, positive = activation, most hits filed as activators; note: % of control where 0% means no effect; nearly all actives have a fitted effect of over 60% in size
#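 16 hr compound incubation (37 °C, 5% CO2) of HEK293T cells carrying luciferase-tagged ELG1; luciferase then measured by ONE-Glo luminescence after 30 min at RT.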
# Rab9 promoter act: Rab9 promoter activation; Huh7 Rab9 promoter-luciferase reporter, luminescence, 24 h; Potency, µM (doses to about 9.22 µM), without a hit: at the highest dose activation, negative = inhibition, actives largely listed as activators; 320,000 tested, 2.8% active; AID 485297; note: % of control where 0% means no effect; nearly all actives have a fitted effect of over 60% in size
#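 Quantitative HTS format; Huh7 Rab9-luciferase reporter cells (1500/well) receive compound 2 h post-plating, incubate 24 h at 37 °C, then get luciferase reagent for 10 min before luminescence reading.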
# NPC1 prom act: activates the NPC1 promoter | Huh7 NPC1 promoter luciferase reporter, 24 h | Potency, µM (top dose mostly 9.22 µM), for inactives: at the highest dose activation, usual class: activators | 320,000 tested, 2.4% active; note: % of control where 0% means no effect; nearly all actives have a fitted effect of over 60% in size
#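 Luminescence read-out of NPC1 promoter-driven luciferase in stably transfected Huh7 cells; compounds delivered in DMSO and left 24 h at 37C, 5% CO2, qHTS titration format.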
# * hit, by the source's call; ? = inconclusive; · = not tested or not shown; [ ] = dose if it differs, or a comment. The list is not random: actives were taken first. Their share in the collection is about 7.4%. Calls come from the whole dose curve; as a rule, active = well fitted curve in the direction sought with a large enough effect; inconclusive = small, poorly fitted or top-dose-only effect, or another doubt; inactive = no such curve, though single readings can be large; an effect the other way counts as inactive or inconclusive. Potency is the fitted concentration of half-maximal effect.
SMILES,SMN2 splice enh,FLuc counter,ELG1 genotox,Rab9 promoter act,NPC1 prom act
Cc1c(C)n(CCCN(C)C)c2ncnc(Nc3ccc(F)cc3)c12,·,-5%,0%,7%,-1%
Cc1ccc(-n2cc(CNCCc3cscn3)c(-c3ccc(F)cc3)n2)cc1,·,11µM*,0%,8%,-2%
O=C1C2C3C=CC(C4CC34)C2C(=O)N1/N=C/c1ccc(-c2ccc(F)cc2[N+](=O)[O-])o1 (stereo unspecified),0%,13µM*,-2%,-2%,6%
Cc1nn(-c2nc3ccccc3[nH]2)c(=O)c2ccccc12,-98%,0.076µM*,?,0.1µM*,?
CCCCC1CCC(CCCC(C)CCC(=O)O)CC1 (stereo unspecified),-8%,27µM*,·,·,·
CCc1ccc(NC(=O)N2CCC(c3ccccc3)C2)cc1 (stereo unspecified),25µM*,6.7µM*,?,0.89µM*,1.1µM*
COc1cc2ccccc2cc1C(=O)Nc1cc(C)ccn1,·,12µM*,?,3.2µM*,?
Cc1cn2c(=O)cc(COC(=O)COc3ccccc3C)nc2s1,·,5%,·,·,·
CC1CCN(c2ccc(-c3cccc(NS(=O)(=O)c4ccc(F)cc4F)c3)nn2)CC1,·,1.7µM*,·,·,·
O=C(CCCc1ccccc1)NCc1cn2ccsc2n1,-6%,1%,12%,-5%,2%
O=C(Nc1ccc(Cl)cc1)c1cc(-c2cccs2)on1,·,?,?,5%,2%
O=C(N/N=C/c1ccc2ncccc2c1)c1ccco1,0.56µM*,1.3µM*,2.6µM*,0.32µM*,?
COC(=O)c1ccc(N2CCCCC2)c(N)c1,22µM*,11µM*,?,3.5µM*,?
COCCNc1oc(/C=C/c2ccccc2)nc1C#N,·,11µM*,18µM*,3.5µM*,?
Cc1cc(NCCCn2ccnc2)n2nc(C)c(-c3ccc(Cl)cc3)c2n1,·,15µM*,-1%,0%,5%
O=C(Nc1cc(C(F)(F)F)ccc1Cl)c1cnn(-c2ccccc2)c1-n1cccc1,·,-7%,·,·,·
O=C1C(c2ccc(F)cc2)N(CCc2ccc(Cl)cc2)C(=O)CN1C1CCCCCC1 (stereo unspecified),·,-2%,·,·,·
CC(C)COC(=O)n1ccc(C(=O)N2CCCCC2)n1,-11%,2%,-1%,2%,1%
Cc1cc(C)c2nc(-n3nc(C)cc3N)cc(C)c2c1,11µM*,1.2µM*,?,?,13%
Cc1nc2ncccn2c1-c1csc(Nc2ccccc2)n1,20%,-16%,10%,0%,2%
Fc1cccc(/C=N/Nc2nc3ccccc3[nH]2)c1,?,8.5µM*,?,3.2µM*,?
Cc1ccc(-c2c(CN3CCN(c4cccc(C)c4)C(C)C3)csc2C)cc1 (stereo unspecified),·,0%,·,·,·
Cc1cc(C(=O)N/N=C/c2c[nH]c3ccccc23)c(C)o1,-3%,19µM*,11%,0%,1%
O=c1c2c([N+](=O)[O-])cc([N+](=O)[O-])cc2sn1-c1ccc(Br)cc1,-4%,21µM*,-1%,-1%,-5%
COc1ccc2nc3oc(C(=O)N4CCC(C(N)=O)CC4)cc3cc2c1,23%,-27%,10%,19%,21%
SMILES,SMN2 splice enh,FLuc counter,ELG1 genotox,Rab9 promoter act,NPC1 prom act
O=C(NCCCN1CCN(c2ccc(F)cc2)CC1)c1ccc2nc(Cc3ccccc3)oc2c1,·,-5%,·,·,·
COc1ccc(NC(=O)c2cccnc2)cc1,·,-2%,10%,12%,1%
CNc1ccccc(-c2ccc3cc4c(cc3n2)OCO4)c1=O,·,3.4µM*,?,?,?
Cc1ccsc1C(=O)N/N=C/C=C/c1ccccc1[N+](=O)[O-],-6%,?,?,?,17%
O=C(O)c1ccc(C=NNC(=O)c2ccccc2NS(=O)(=O)c2cccs2)cc1,·,·,3%,·,·
COc1cc(Cl)c(C)cc1NC(=O)CSc1ncc(S(=O)(=O)c2ccc(C(C)(C)C)cc2)c(=O)[nH]1,6%,?,·,·,·
O=c1cc(-c2ccc(O)c(O)c2)oc2ccccc12,14µM*,·,·,·,·
CN(CC(=O)Nc1cccc(F)c1)C(=O)c1cc(-c2ccccc2)nc2ccccc12,·,-14%,-5%,-6%,-2%
C/C(=N\Nc1nc(C)cc(-c2ccccc2)n1)c1ccccc1,·,2.7µM*,-4%,-6%,20%
CCN(c1ccc(C)cc1)S(=O)(=O)c1nnc(NC(=O)C2CCCCC2)s1,·,11µM*,·,·,·
CCn1c(=O)n(-c2ccc(C)c(F)c2)c(=O)c2sc3ccccc3c21,-8%,0%,·,·,·
Nc1ccc(N=Nc2ccccc2)c2ccccc12,·,17µM*,0%,2%,?
Cc1ccc(Nc2cc(C)c3c(O)cccc3n2)cc1C,·,9.5µM*,?,?,?
CC(=O)c1cnc2c(-c3ccccc3)cnn2c1C,-3%,?,?,10%,13%
CCOC(=O)c1c(NC(=O)/C=C/c2ccc(Cl)cc2)sc2c1CCC(C)C2 (stereo unspecified),-3%,-2%,·,·,·
COc1ccc(-c2nnc(-c3ccc(Br)o3)o2)cc1OC,·,?,?,22%,27%
C=CCn1c(C)nc2c(sc3nc4c(cc32)COC(C)(C)C4)c1=O,·,11µM*,?,2µM*,1.8µM*
COc1ccc2oc(=O)c(-c3nc4ccccc4o3)cc2c1,?,5.4µM*,?,?,?
COc1ccccc1Nc1nc(NCCO)c2ccccc2n1,-11%,?,0%,5%,1%
CCCC(=O)n1nc(-c2ccc(Cl)cc2)nc1SC,?,?,?,27%,28%
COc1ccc(CNC(=O)C2CCCN(C(=O)N3CCOc4ccccc43)C2)cc1 (stereo unspecified),·,-17%,·,·,·
CC(C)COc1ccc(C(=O)Nc2scc(-c3ccc(Br)cc3)c2C(=O)OC(C)C)cc1,1%,1%,·,·,·
Cc1cc(C)c(NC(=O)Cn2c(=O)n(CCC(=O)N3CCc4ccccc4C3)c(=O)c3ccccc32)c(C)c1,7%,-10%,·,·,·
CC(=O)Nc1nc(C2COc3ccccc3O2)cs1 (stereo unspecified),4µM*,4.8µM*,0.65µM*,0.56µM*,1.3µM*
CCOC(=O)CC(=O)CSc1nc2c(cc1C#N)CCCCCC2,1%,?,-1%,-4%,2%
O=C(N/N=C/c1cccnc1)c1ccc([N+](=O)[O-])cc1,-12%,15µM*,0%,-2%,-4%
Cc1cc(C(=O)CN2C(=O)C3CC=CCC3C2=O)c(C)n1-c1ccccc1 (stereo unspecified),-58%,0.67µM*,?,0.71µM*,0.56µM*
Cc1ccc(NC(=O)C(=O)NCCCN2CCCC2=O)c(C)c1,·,?,12%,?,24%
CCNC(=S)NNC(=O)c1cc(-c2cccnc2)nc2ccccc12,13%,9.5µM*,3%,3%,-3%
CC(C)(C)C(=O)[C@H]1[C@H](c2ccccc2)[C@@]2(N=C(c3ccccc3)OC2=O)C2c3ccccc3C=NN21 (stereo partly specified),13%,15µM*,3%,-1%,0%
